The text below walks through data of PubChem BioAssay (EPA / NIEHS).

SMILES strings stand for the structures. More than one record can exist for a structure, and the calls need not agree. Active and inactive are the calls of the source. How the source made its calls: active means hit-call score of the fitted dose curve at least 0.9, where 1 is the maximum; inactive means score below 0.9.

The nature of this assay: ATG_TAL_CIS: Attagene CIS-FACTORIAL HepG2 Assay for human TAL Basal Promoter (AID 2282966). The settings on record: HepG2 Attagene cis-factorial TAL promoter reporter; actives raise or lower the signal. The procedure: ATG_CIS is a cell-based, multiplexed-readout assay that uses HepG2, a human liver cell line, with measurements taken at 24 hours after chemical dosing in a 24-well plate.ATG_TAL_CIS is one of 52 assay component(s) measured or calculated from the ATG_CIS assay. It is designed to make measurements of mRNA induction, a form of inducible reporter, as detected with fluorescence intensity signals by Reverse transcription polymerase chain reaction (RT-PCR) and Capillary electrophoresis technology.Data from the assay component ATG_TAL_CIS was analyzed into 1 assay endpoint. This assay endpoint, ATG_TAL_CIS, was analyzed with bidirectional fitting relative to DMSO as the negative control and baseline of activity. Using a type of inducible reporter, measures of mRNA for gain or loss-of-signal activity can be used to understand the background control at the transcription factor-level as they relate to the gene . Furthermore, this assay endpoint can be referred to as a secondary readout, because this assay has produced multiple assay endpoints where this one serves a background control function. To generalize the intended target to other relatable targets, this assay endpoint is annotated to the background measurement intended target family, where the subfamily is internal marker.
Human liver HepG2 cells are transiently transfected with multiple reporter transcription units (MRTUs) in 6-well plates using FuGene 6 reagent (Roche; 3 ml FuGene/1 mg DNA). The MRTU constructs are regulated by a cis-regulating element (promoter). […] A major difference between the CIS and TRANS system is that in CIS activities of endogenous TFs are measured, whereas the TRANS assay evaluates changes in activities of exogenous, chimeric NR-Gal4 proteins. […] At the end of 24 hour incubation, total RNA was isolated using TriZol reagent (Invitrogen). The isolated RNA is then reverse-transcribed using oligo(dT) primer and Mo-MLV reverse transcriptase (Invitrogen) with DNAse I (Ambion) treatment for 30 min. The one-tenth of the produced cDNA was amplified by PCR using Taq DNA polymerase (Invitrogen) and two reporter sequence-specific primers. The PCR products were fluorescently labeled by primer extension with 6-arboxyfluorescein (6-FAM) 5'-labeled reporter sequence-specific primer (2 min at 95 C, 20 s at 68 C and 10 min at 72 C) and these products were digested with 5U of HpaI (New England Biolabs) for 2h at 37 C. The fragments were purified using Qiaquick PCR columns (Qiagen), analyzed on an ABI 3130xL genetic analyzer (Applied Biosystems) with peak positions identified by using a set of X-rhodamine (ROX)-labeled MapMarker1000 molecular weight standards (BioVentures). The raw capillary electrophoresis data was processed using Attagraph software (Attagene).
For the compound `COC[C@H](C)N(C(=O)CCl)c1c(C)csc1C`, the compound was called inactive.
As to `C[C@H]1CCCC(=O)CCC/C=C/c2cc(O)cc(O)c2C(=O)O1`, the result was inactive.
With `CCCCCCCCSC(=O)Oc1cc(Cl)nnc1-c1ccccc1`, the AC50 is 71.3 µM (active).
With `O=C(O)Cc1ccccc1`, the outcome was inactive.
Regarding `CCCCC(CC)CO[N+](=O)[O-]` (stereo not given), the outcome was inactive.
Turning to `CC(=[OH+])/C=C(/C)[O-].CC(=[OH+])/C=C(/C)[O-].CC(=[OH+])/C=C(/C)[O-].[Al]`, the compound was called inactive.
The same measure, in the same setting: the value for `CCC[CH2][Sn]([Cl])([Cl])[Cl]` was “inactive”.
The same measure, in the same setting: the value for `CC(C)(c1ccccc1)c1ccc(O)c(C(C)(C)c2ccccc2)c1` was “inactive”; that for `CC1(C)Cc2cccc(O)c2O1` was “inactive”.
Same read-out and setting: the value for `ClCC(Cl)CCl` was “inactive”; that for `CCOP(=O)(CN(CCO)CCO)OCC` was “inactive”.
Consider `ClC1(Cl)C2(Cl)C3(Cl)C4(Cl)C(Cl)(Cl)C5(Cl)C3(Cl)C1(Cl)C5(Cl)C24Cl` (stereo not given), for which the compound was called inactive.
The same measure, in the same setting: the value for `C[C@]12CC[C@H](O)CC1=CC[C@@H]1[C@@H]2CC[C@]2(C)C(=O)CC[C@@H]12` was “inactive”; that for `CNC(=O)O/N=C/C(C)(C)S(C)=O` (stereo not given) was “inactive”.
With `O=C(O)C(F)(F)C(F)(F)C(F)(F)C(F)(F)C(F)(F)C(F)(F)C(F)(F)C(F)(F)C(F)(F)C(F)(F)F`, the AC50 was 95.5 µM (active) and the compound was called inactive.
For `O=C(Nc1ccc2[nH]ccc2c1)c1cc2cc(F)ccc2n1Cc1cccc(F)c1`, the compound was classed as inactive.
On the same count and under the same terms, the value for `N#CCc1ccc(Cl)cc1` was “inactive”; that for `CC(Br)C(=O)O` (stereo not given) was “inactive”.
Same read-out and setting: the value for `COP(=S)(OC)Oc1cc(Cl)c(Cl)cc1Cl` was “inactive”.
Still for that read-out and setting: the value for `CCOP(=S)(OCC)Oc1nc(Cl)c(Cl)cc1Cl` was “inactive”.
Take `Fc1ccc(C2(Cn3cncn3)OC2c2ccccc2Cl)cc1` (stereo not given): the result was inactive.
The same measure, in the same setting: the value for `COP(=S)(OC)Oc1ccc(S(=O)(=O)N(C)C)cc1` was “inactive”; that for `CCN(CC)C(=O)Cl` was “inactive”.
On the same count and under the same terms, the value for `O=C(O)C(F)(F)C(F)(F)C(F)(F)C(F)(F)C(F)(F)C(F)(F)F` was “inactive”.
On to `O=C1C2(Cl)C3(Cl)C4(Cl)C(Cl)(Cl)C5(Cl)C3(Cl)C1(Cl)C5(Cl)C24Cl` (stereo not given), for which the concentration at half-maximal activity (AC50) is 20.3 µM (active) and the call was inactive.
As to `Nc1ccc(N=Nc2ccc(-c3ccc(N=Nc4c(S(=O)(=O)O)cc5cc(S(=O)(=O)O)c(N=Nc6ccccc6)c(O)c5c4N)cc3)cc2)c(N)c1`, the compound was called inactive.
The same measure, in the same setting: the value for `Oc1ccc(-c2ccccc2)cc1` was “inactive”.
Still for that read-out and setting: the value for `COc1ccc(OC)c(C=O)c1` was “inactive”.
`CCOC(=O)Nc1cccc(OC(=O)Nc2ccccc2)c1`: the outcome was inactive.
Same read-out and setting: the value for `CCCCCCCCC(=O)NCc1ccc(O)c(OC)c1` was “inactive”.
On the same count and under the same terms, the value for `CCOP(OCC)OCC` was “inactive”; that for `CC12CC1(C)C(=O)N(c1cc(Cl)cc(Cl)c1)C2=O` (stereo not given) was “inactive”; that for `CCCCP(CCCC)CCCC` was “inactive”.
Still for that read-out and setting: the value for `ClCc1cccnc1` was “inactive”.
Regarding `NNC(=S)NN`, the compound was classed as inactive.
Still for that read-out and setting: the value for `O=C(CCl)CCl` was “inactive”.
For the compound `C[C@H]1O[C@@H](O[C@H]2[C@@H](O)C[C@H](O[C@H]3[C@@H](O)C[C@H](O[C@H]4CC[C@@]5(C)[C@H](CC[C@@H]6[C@@H]5CC[C@]5(C)[C@@H](C7=CC(=O)OC7)CC[C@]65O)C4)O[C@@H]3C)O[C@@H]2C)C[C@H](O)[C@@H]1O`, the AC50 is 0.0564 µM (active).
Same read-out and setting: the value for `COP(=O)(OC)O/C(=C\Cl)c1cc(Cl)c(Cl)cc1Cl` was 100 µM (active).
